Records with an inconclusive call do not appear. The source made the active and inactive calls. Unless noted, the call rests on the fitted dose curve; in most records, active means well fitted curve in the direction sought with a large enough effect; inconclusive means small, poorly fitted or top-dose-only effect, or another doubt; inactive means no such curve, though single readings can be large; an effect the other way counts as inactive or inconclusive.

Experiment [1] addresses Cytochrome P450 3A4 (Homo sapiens) (UniProt P08684). In words: qHTS Assay for Inhibitors and Substrates of Cytochrome P450 3A4 (AID 884). Further: on the % scale 0 is the no-effect control and ±100 the full control effect; nearly all actives have a fitted effect of over 50% in size. The essentials:
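Luminescent readout of luciferin produced by CYP3A4 (20 nM) dealkylation of Luciferin-PPXE, 25 uM (its KM). NADPH-driven reaction ran 60 min at RT after 10 min compound preincubation; data scaled to 57 uM ketoconazole as 100% inhibition.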

A short description of experiment [2]: Confirmation and Secondary Assay for Modulators of Hemoglobin Beta Chain Splicing at IVS2 654 locus (AID 910). Further: % of control where 0% means no effect. In outline: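 HeLa cells stably carrying EGFP interrupted by mutant beta-globin IVS2-654 intron (CMV-driven) were treated with compound for 2 days at 37C; corrected splicing was scored as total peak GFP intensity per well (488 nm excitation, 500-520 nm emission).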

A short description of experiment [3]: Confirmation and Secondary Assay for Modulators of Hemoglobin Beta Chain Splicing at IVS2 705 locus (AID 930).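 Further: HeLa cells stably expressing the EGFP-705 splicing reporter; GFP fluorescence per well restored by corrected splicing of the IVS2-705 intron in EGFP; % of control where 0% means no effect.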 In outline: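 HeLa cells stably carrying EGFP interrupted by mutant beta-globin intron 2 (IVS2-705) treated 2 days at 37C with compound; 500 nM antisense PNA as control. Correct splicing read as total peak GFP intensity per well by laser-scanning cytometry.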

Experiment [4] in a line: qHTS Assay for Lipid Storage Modulators (AID 1519; calls by dose curve; on activity change, negative = inhibition: on the % scale 0 is the no-effect control and ±100 the full control effect). To be noted: Drosophila S3 cells, BODIPY lipid droplet/cell ratio, laser cytometry, cells loaded with oleic acid. In outline: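 Cells seeded at 5,000 per well were treated with compounds over a concentration series and loaded with oleic acid (400 uM, as added). Lipid droplet fluorescence (488 nm excitation, 500-530 nm channel) was read by laser-scanning cytometry and normalized to 20 uM Triacsin C.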

For experiment [5], the target named is Ubiquitin carboxyl-terminal hydrolase 1 (Homo sapiens) (UniProt O94782). Nature of the experiment: Inhibitors of USP1/UAF1: Pilot qHTS (AID 504865). Further: potency means the concentration at half of the fitted maximal effect; nearly all actives have a fitted effect of over 35% in size. The essentials:
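USP1/UAF1 complex (1nM) preincubated with compound 15 min at room temperature, then Ub-Rho substrate (150nM final) added. Fluorescence read kinetically at 480/540 nm, 6 reads every 60 seconds. Buffer: 50mM HEPES pH 7.8, 0.5mM EDTA, 0.1 mg/ml BSA, 1mM TCEP, 0.01% Tween-20.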

For another experiment, the target named is Furin (Homo sapiens) (UniProt P09958). Nature of the experiment: Furin counterscreen qHTS for Zika virus inhibitors (AID 1347149). Further: nearly all actives have a fitted effect of over 70% in size. Further: potency means the concentration at half of the fitted maximal effect.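 On activity change, negative = inhibition: purified recombinant full-length human furin enzyme at 5 nM; fluorescence gain from furin cutting a BOC-RVRR-AMC peptide substrate over 15 min; top concentration of the series differs between compounds; plate controls were no-inhibitor control for no effect and no-enzyme control for full effect.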 The essentials:
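Counterscreen measures cleavage of 2 microM BOC-RVRR-AMC, below its ~15 microM Km, by 5 nM full-length human furin at pH 7.0 after a 15-min compound preincubation. Inhibition derives from the 15-min fluorescence increase at 37C.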

The subject of experiment [6] is Zika virus NS2B-NS3 protease (unlinked complex). Nature of the experiment: Confirmatory screen GU AMC qHTS for Zika virus inhibitors (AID 1347153). Further: nearly all actives have a fitted effect of over 70% in size.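 On Potency: enzyme at 25 nM with substrate at 10 µM below its Km of 18.3 µM; potency means the concentration at half of the fitted maximal effect.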 In outline:
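Unlinked NS2B-NS3 complex (25 nM) in 10 mM Tris-HCl pH 8.0, 0.01% Tween 20 preincubated 15 min with compound, then 10 microM Bz-Nle-KRR-AMC (Km 18.3 µM). Fluorescence change over 15 min, normalized, Hill-fitted.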

Experiment [7] can be described thus: ZIKV-mCherry secondary qHTS for Zika virus inhibitors (AID 1347158). Further: top concentration of the series differs between compounds. In outline: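 Compounds were tested in Vero monkey kidney cells infected with recombinant mCherry-expressing Zika virus at MOI 1 for 48-72 h at 37 °C. Fixed cells were nuclear-stained and imaged, and infection rate was taken as the fraction of mCherry-positive cells.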
Experiment [8] relates to Zika virus NS2B-NS3 protease (linked). In words: 384 well plate NINDS AMC confirmatory qHTS for Zika virus inhibitors (AID 1347163). Further: nearly all actives have a fitted effect of over 50% in size. Further: potency means the concentration at half of the fitted maximal effect.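 On activity change, negative = inhibition: linked protease at 5 30 or 60 nM final depending on run; fluorescence of AMC released from Ac-VKTGKR-AMC peptide cleaved by the protease; top concentration of the series differs between compounds; 0% = no-inhibitor control and -100% = no-enzyme control.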 In outline:
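Fluorescence at 355/460 nm was read after 25 minutes of cleavage of 30 microM Ac-VKTGKR-AMC at room temperature, in the dark. Before substrate addition, compounds (up to 1 mM final) sat ~15 minutes with 5, 30 or 60 nM linked protease. Signals were normalized to no-enzyme and no-inhibitor wells.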

Experiment [9] has as its system Zika virus NS2B-NS3 protease (linked construct). Nature of the experiment: 384 well plate NINDS Rhodamine confirmatory qHTS for Zika virus inhibitors (AID 1347164).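 Further: fluorescence from protease cleavage of Ac-LKRR-rhodamine 110 substrate; potency means the concentration at half of the fitted maximal effect; nearly all actives have a fitted effect of over 65% in size.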 The essentials:
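Linked protease at a final 5 nM, 30 nM or 60 nM was preincubated ~15 min with compounds, then given 10 microM Ac-LKRR-Rhodamine 110. Fluorescence (ex 485/em 538 nm) after 25 min in the dark at room temperature.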

Experiment [10] in a line: Tertiary RLuc qRT-PCR qHTS assay for Zika virus inhibitors (AID 1347169). Further: top concentration of the series differs between compounds; on the % scale 0 is the no-effect control and ±100 the full control effect; nearly all actives have a fitted effect of over 55% in size. In outline:
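Vero cells (1,000 per well) plated overnight at 37 degrees C, treated with compound in DMSO, then infected with recombinant ZIKV-RLuc (Cambodian) at MOI 1-2 for 48-72 hrs. Live-cell Renilla luciferase substrate added; luminescence read after 1-1.5 hrs.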

In experiment [11] the test system is Zika virus NS2B-NS3 protease. Nature of the experiment: Primary screen GU AMC qHTS for Zika virus inhibitors (AID 1347154). Further: potency means the concentration at half of the fitted maximal effect; nearly all actives have a fitted effect of over 70% in size. In outline: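 Unlinked Zika NS2B hydrophilic domain/NS3 protease domain noncovalent complex (25 nM final) in 10 mM Tris-HCl pH 8.0, 0.01% Tween 20, with AMC peptide substrate. Fluorescence (ex 340, em 450 nm) change over 15 min, room temperature; percent inhibition fitted to 4-parameter Hill equation.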

Experiment [12] in a line: Confirmatory screen NINDS Rhodamine qHTS for Zika virus inhibitors (AID 1347161). Further: potency means the concentration at half of the fitted maximal effect; nearly all actives have a fitted effect of over 60% in size. The essentials: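 In 10 mM Tris-HCl pH 8.0 containing 0.01% Tween 20, linked NS2B-NS3 protease (25 nM final) is exposed to test compounds for 15 min. Cleavage of 1.5 microM Rhodamine110 substrate is tracked by fluorescence over 15 min.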
Experiment [13] in a line: HepG2 cells viability qHTS for Zika virus inhibitors (AID 1347168). Further: on the % scale 0 is the no-effect control and ±100 the full control effect. In outline: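 To flag cytotoxic protease inhibitors, viability is measured by ATP-dependent luminescence (CellTiter Glo) after cells attached overnight receive compound for 24 to 48 hours in DMEM with 4% FBS.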
A short description of experiment [14]: Primary qHTS for small molecule stabilizers of the endoplasmic reticulum resident proteome: Secreted ER Calcium Modulated Protein (SERCaMP) assay (AID 1508630). Further: on the % scale 0 is the no-effect control and ±100 the full control effect. In outline:
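The SH-SY5Y reporter protocol was run at 3 concentrations up to 38.3 uM (primary) or 11 concentrations (follow-up): 16 h compound, 100 nM thapsigargin for 4 h, then extracellular luciferase luminescence.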

Experiment [15] has as its system Zika virus NS2B-NS3 protease (linked construct). In words: Confirmatory screen NINDS AMC qHTS for Zika virus inhibitors (AID 1347152).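 Further: AMC fluorescence gain from cleaved Bz-Nle-KRR-AMC substrate over 15 min; top concentration of the series differs between compounds; 0% = no-inhibitor control and -100% = no-enzyme control; nearly all actives have a fitted effect of over 70% in size.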 The essentials: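 Purified NS2B-NS3 protease with NS2B hydrophilic domain linked to NS3 protease domain by flexible linker, 1 nM final in 10 mM Tris-HCl pH 8.0, 0.01% Tween 20. Compounds preincubated 15 min, room temperature; Bz-Nle-KRR-AMC 10 microM (Km 18.3 µM); 15-min fluorescence change, 4-parameter Hill fit.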

Chain of Furin (Homo sapiens) (P09958 whole entry, looked up): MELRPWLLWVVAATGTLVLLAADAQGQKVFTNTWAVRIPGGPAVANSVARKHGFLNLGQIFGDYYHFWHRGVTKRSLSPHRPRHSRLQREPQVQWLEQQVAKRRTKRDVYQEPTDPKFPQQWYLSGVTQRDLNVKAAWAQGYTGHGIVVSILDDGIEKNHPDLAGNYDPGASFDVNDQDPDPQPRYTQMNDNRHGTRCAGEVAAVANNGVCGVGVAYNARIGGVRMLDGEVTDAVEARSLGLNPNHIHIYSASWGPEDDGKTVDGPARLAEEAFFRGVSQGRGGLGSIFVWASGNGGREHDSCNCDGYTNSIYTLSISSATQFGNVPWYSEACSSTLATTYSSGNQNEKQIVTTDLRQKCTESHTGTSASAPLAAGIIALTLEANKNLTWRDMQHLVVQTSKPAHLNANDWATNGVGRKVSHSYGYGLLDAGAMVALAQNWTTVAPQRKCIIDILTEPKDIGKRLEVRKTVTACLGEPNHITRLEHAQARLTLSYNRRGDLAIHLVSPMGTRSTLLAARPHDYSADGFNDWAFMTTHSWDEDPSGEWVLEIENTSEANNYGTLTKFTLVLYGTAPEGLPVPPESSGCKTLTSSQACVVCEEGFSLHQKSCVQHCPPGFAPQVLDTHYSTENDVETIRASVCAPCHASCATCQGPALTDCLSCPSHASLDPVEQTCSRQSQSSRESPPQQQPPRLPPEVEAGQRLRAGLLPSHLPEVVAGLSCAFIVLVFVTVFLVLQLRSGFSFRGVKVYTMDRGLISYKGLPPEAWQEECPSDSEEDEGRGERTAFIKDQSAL
Chain of Ubiquitin carboxyl-terminal hydrolase 1 (Homo sapiens) (O94782 whole entry, looked up): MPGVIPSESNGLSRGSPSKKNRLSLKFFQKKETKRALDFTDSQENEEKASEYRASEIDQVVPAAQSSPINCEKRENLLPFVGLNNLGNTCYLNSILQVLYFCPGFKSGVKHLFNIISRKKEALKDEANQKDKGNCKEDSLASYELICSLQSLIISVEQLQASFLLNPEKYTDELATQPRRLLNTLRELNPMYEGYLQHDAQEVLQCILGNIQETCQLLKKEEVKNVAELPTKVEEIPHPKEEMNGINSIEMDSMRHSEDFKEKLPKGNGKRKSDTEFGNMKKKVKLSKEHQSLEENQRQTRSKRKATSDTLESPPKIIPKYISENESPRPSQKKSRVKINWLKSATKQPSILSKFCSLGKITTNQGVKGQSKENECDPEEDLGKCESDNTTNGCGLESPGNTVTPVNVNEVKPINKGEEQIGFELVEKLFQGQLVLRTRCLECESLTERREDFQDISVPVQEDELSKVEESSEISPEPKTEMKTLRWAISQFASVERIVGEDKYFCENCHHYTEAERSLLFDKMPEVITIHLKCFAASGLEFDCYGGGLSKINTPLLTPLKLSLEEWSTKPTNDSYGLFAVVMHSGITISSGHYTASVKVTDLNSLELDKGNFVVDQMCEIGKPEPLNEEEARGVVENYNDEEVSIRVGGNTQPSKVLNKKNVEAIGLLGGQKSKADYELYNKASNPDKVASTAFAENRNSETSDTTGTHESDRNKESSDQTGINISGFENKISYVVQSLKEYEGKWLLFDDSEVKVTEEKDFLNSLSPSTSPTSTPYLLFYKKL
Chain of Cytochrome P450 3A4 (Homo sapiens) (P08684 whole entry, looked up): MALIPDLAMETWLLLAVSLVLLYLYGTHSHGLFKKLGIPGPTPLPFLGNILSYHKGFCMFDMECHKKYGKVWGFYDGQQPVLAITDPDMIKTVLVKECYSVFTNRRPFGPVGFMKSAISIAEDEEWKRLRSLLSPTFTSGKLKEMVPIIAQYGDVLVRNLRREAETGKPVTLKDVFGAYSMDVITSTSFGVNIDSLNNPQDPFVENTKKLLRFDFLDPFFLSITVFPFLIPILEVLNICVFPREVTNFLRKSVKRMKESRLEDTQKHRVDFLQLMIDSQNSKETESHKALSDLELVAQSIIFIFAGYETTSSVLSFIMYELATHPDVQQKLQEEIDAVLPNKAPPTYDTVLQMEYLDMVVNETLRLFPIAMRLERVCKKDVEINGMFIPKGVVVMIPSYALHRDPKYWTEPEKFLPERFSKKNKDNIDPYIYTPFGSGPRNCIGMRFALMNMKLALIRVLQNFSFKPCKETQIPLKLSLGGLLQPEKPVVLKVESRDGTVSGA

`O=C(OC1Cc2c(O)cc(O)cc2OC1c1cc(O)c(O)c(O)c1-c1c(C2Oc3cc(O)cc(O)c3CC2O)cc(O)c(O)c1O)c1cc(O)c(O)c(O)c1` (stereo not drawn): the Potency result in experiment [1], in [7] and in experiment [10] was “inactive” throughout. Moreover, the molecule was called inactive in experiment [2] and in experiment [3]. In experiment [4] (at 57.5 µM (top of the series)), the activity change, negative = inhibition is 6.85% (inactive). Further, the max response in [4] (measured here: cell count channel max response) was found to be 18.1%; in experiment [4] (measured here: lipid channel max response), 26.1%. The Potency in experiment [5] was 44.7 µM (active); in the experiment with Furin (Homo sapiens), 17.5 µM (active); in experiment [6], 44.1 µM (active); in experiment [8], 22.4 µM (active); in experiment [9] it was 17.8 µM (active).

Consider `CC1(C(=O)O)NCCc2cc(O)c(O)cc21` (stereo not drawn), for which the figures for the Potency (with Furin (Homo sapiens); in experiment [11]; in experiment [12]) were 24.1 µM (active), 10.6 µM (active) and 27.8 µM (active), respectively. For the same molecule, the Potency entry in experiment [8], in experiment [13] and in [14] was “inactive” each time.

As for `O=C(O)c1ccc(-c2ccc(C(F)(F)F)cc2)cc1`, the Potency entry (with Furin (Homo sapiens); in experiment [15]; in experiment [6]; in [10]) was “inactive” throughout.
